This is part of a sample that, as a whole, favours compounds with a hit. Of some 83,000 tested, about 20% had one in any assay.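 Negative percent growth values reflect cell death: -40 means 40% of the cells present at the start died, and -100 means all died.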 Unmarked numbers belong to inactive results. The source made the active and inactive calls. The calls were made as follows: active = growth percent below 10; inactive = the rest.
Columns and labels:
Experiment in all cases: NCI-60 one-dose screen, 48 h (100 = growth as untreated, 0 = no growth, -100 = all killed)
Conditions in all cases: 10 µM unless noted
[1] = test system: HCT-15 colon
[2] = test system: HT29 colon
[3] = test system: SNB-75 CNS
[4] = test system: SNB-19 CNS
[5] = test system: U251 CNS
[6] = test system: PC-3 prostate
[7] = test system: UACC-62 melanoma
[8] = test system: LOX IMVI melanoma
[9] = test system: SK-MEL-28 melanoma

Row | Compound | growth [1] | growth [2] | growth [3] | growth [4] | growth [5] | growth [6] | growth [7] | growth [8] | growth [9]
1 | CCCCN1CCCn2c1nc1c2c(=O)n(CCC)c(=O)n1CCC | 106% | 97.8% | 74.2% | 96.6% | 91.8% | 91.3% | 85.4% | 93.8% | 103%
2 | CC1=C/C(=C(\c2ccc(N(C)C)cc2)c2ccc([N+](C)(C)C)cc2)C=CC1=[N+](C)C | 95.7% | 36.5% | 80.5% | 77% | 25.7% | 72.9% | 97.6% | 69.1% | 72.3%
3 | CC1=C(O)C(=O)C(C(C#N)(C#N)C(C#N)C#N)C1 (stereo not given) | 98.9% | 111% | 81.5% | 108% | 113% | 106% | 97.6% | 96.5% | 114%
4 | O=C(CN1CCCCC1)Nc1ccc2oc(=O)ccc2c1 | 104% | 104% | 95.6% | 98.4% | 102% | 86.8% | 97.7% | 96.6% | 121%
5 | C=CC(COC(c1ccccc1)(c1ccccc1)c1ccccc1)N(CC)CC (stereo not given) | 16.7% | 14.6% | 73% | 82.1% | 52.5% | 47.9% | 44.8% | 49.5% | 59.4%
6 | CCC(=O)c1ccc(Cl)s1 | 105% | 96.9% | 91.4% | 102% | 94.6% | 98.4% | 106% | 107% | 99.6%
7 | COc1ccc(N=Nc2nccs2)c(O)c1 | 25.4% | 40.2% | 81.9% | 51.4% | 27.8% | 42.1% | 36.8% | 11.5% | 81.4%
8 | Nc1n[nH]c2ccc([C@@H]3Nc4ccc5cn[nH]c5c4[C@H]4C5CCC(C5)[C@@H]34)cc12 (stereo not given in full) | 15% | 13.1% | -12.5% (active) | 31.4% | 23% | 16.4% | 39.4% | 31.9% | 61%
9 | Nc1n[nH]c2cc(F)c([C@@H]3Nc4ccc5[nH]ncc5c4[C@H]4C5CCC(C5)[C@@H]34)cc12 (stereo not given in full) | 6.23% (active) | 3.7% (active) | -13.5% (active) | 35.4% | 2.97% (active) | 8.48% (active) | 31.5% | 12.3% | 65.8%
10 | FC(F)(F)c1[nH]ncc1-c1nc2ccc3n[nH]c(C#Cc4cccnc4)c3c2c2c1CCCC2 | 36.1% | 32.5% | -10.9% (active) | 59.9% | 54.7% | 47.1% | 26.8% | 33.6% | 32.4%
11 | COc1ccc(-c2cc(=O)c3c(OC)c4ccoc4cc3o2)cc1 | 92.4% | 82.1% | 104% | 82.4% | 92.5% | 86.1% | 98.4% | 95.1% | 118%
12 | CCCOc1ccc2nc(NC(=O)OC)[nH]c2c1 | 12.4% | 0.423% (active) | 46.1% | 34% | 12.7% | 19.7% | 22.3% | 24.4% | 66.5%
13 | CCOC(=O)c1c(C)oc2ncnc(N3CCN(C(=O)COc4ccc(SC)cc4)CC3)c12 | 95.8% | 95.3% | 83% | 97.9% | 87.5% | 82.2% | 86.8% | 90.5% | 110%
14 | O=C1c2cc3c(cc2-c2c1c1ccc(F)cc1c(=O)n2CCCNCCO)OCO3 | -41.8% (active) | -74.3% (active) | -98.5% (active) | -21.9% (active) | -82.8% (active) | -41.9% (active) | -60.5% (active) | -88.3% (active) | -13.8% (active)
15 | COc1ccc(C2C(C#N)=C(N)Oc3n[nH]c(-c4cccs4)c32)cc1I (stereo not given) | 81.4% | 98.4% | 77.9% | 87.1% | 90.6% | 85.8% | 79.1% | 89% | 108%
16 | Cc1cc(N2CCSCC2)nc(NC2CCCC(Nc3ccnc4cc(Cl)ccc34)C2)n1 (stereo not given) | -67.8% (active) | -58.7% (active) | -60.1% (active) | 1.4% (active) | -65.7% (active) | -45.7% (active) | -87.8% (active) | -84.8% (active) | -79.9% (active)
17 | O=C(O)COc1ccc(Cl)cc1C1CCCCC1 | 106% | 104% | 88.1% | 99.9% | 102% | 102% | 95.6% | 106% | 108%
18 | O=C1c2ccccc2OC=C(c2ccccc2)N1CCCCNc1ccc(S(=O)(=O)Nc2ncccn2)cc1 | 96.1% | 100% | 80% | 101% | 91.1% | 76.4% | 86.8% | 92.7% | 108%
19 | COc1ccc(SC2c3cc(OC)c(OC)cc3Oc3nc(N)c(C#N)c(N)c32)cc1 (stereo not given) | -62.2% (active) | -24.9% (active) | -65.2% (active) | -83% (active) | -98.6% (active) | -76.8% (active) | -75.1% (active) | -92.7% (active) | -70.1% (active)
20 | COc1cc(-c2nc3ccccc3[nH]2)ccc1OCc1nnc(-c2ccc(CC(C)C)cc2)o1 | 76.5% | 75.2% | 94.3% | 91.8% | 69.5% | 86% | 92.7% | 103% | 93.5%
21 | Nc1nc2ccc3[nH]ncc3c2c2c1CCCC2 | 3.93% (active) | 5.02% (active) | -46.9% (active) | 8.98% (active) | 8.3% (active) | 3.35% (active) | 10.9% | -9.24% (active) | 9.47% (active)
22 | O=C1c2cc3c(cc2-c2c1c1ccc(Cl)cc1c(=O)n2CCCN1CCOCC1)OCO3 | 80.9% | 63.3% | 84.2% | 47.1% | 27.4% | 74% | 23.6% | 26.7% | 99.9%
23 | Nc1n[nH]c2ccc([C@@H]3Nc4ccc5[nH]ncc5c4[C@H]4C5C=CC(C5)[C@@H]34)cc12 (stereo not given in full) | 10.8% | 11.5% | -9.96% (active) | 27% | 18% | 13.8% | 37.5% | 9.79% (active) | 54.6%
24 | COc1cc2c(cc1-c1c(C)noc1C)ncc1nc(C3CCC(F)(F)CC3)n([C@H](C)COC(F)F)c12 | 16.8% | 17.3% | 37% | 47.7% | 46.8% | 33.1% | 17.8% | 14.8% | 54.4%
25 | CC(=O)NCC1c2c(n(C)c3c(Cl)c(Cl)ccc23)C(=O)NC1(C)C (stereo not given) | 102% | 108% | 87.7% | 102% | 94.7% | 91% | 94.4% | 95% | 111%
26 | O=c1cc(CSc2nnc(SCc3cc(=O)oc4c3ccc3ccccc34)o2)c2ccc3ccccc3c2o1 | 104% | 97% | 93% | 107% | 97.2% | 89.9% | 99.6% | 88.7% | 109%
27 | O=c1cc(CSc2nnc(-c3ccc(F)cc3)o2)c2ccc3ccccc3c2o1 | 98.4% | 95% | 98.3% | 101% | 102% | 92.5% | 93.5% | 87.7% | 110%
28 | COc1ccc(/C=C/c2nc(-c3n[nH]c(=O)n3-c3ccccc3)c3ccccc3n2)cc1 | 93.8% | 101% | 81.7% | 96.7% | 99.5% | 95.9% | 87.2% | 97.2% | 106%
29 | Cc1cc(N2CCCCC2)nc(NC2CCCC(Nc3ccnc4cc(Cl)ccc34)C2)n1 (stereo not given) | -67.6% (active) | -59.9% (active) | -80.9% (active) | -20.7% (active) | -97.4% (active) | -72.8% (active) | -86.2% (active) | -84.9% (active) | -84% (active)
30 | COc1ccc(/C=C/C(=O)c2cc(O)ccc2O)cc1 | 87.7% | 102% | 84.1% | 96.6% | 84.8% | 88.4% | 102% | 103% | 109%

From PubChem BioAssay (NCI)
